Assay [1] can be described thus: qHTS Screen of the MIPE 4.0 Collection Against Ewings Sarcoma (TC32) (AID 1259256). Further: nearly all actives have a fitted effect of over 45% in size.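 On viability (percent of control): 100% = DMSO-treated cells and 0% = medium-only wells without cells.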 Put shortly:
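Log-phase cells in RPMI with 5% FBS attached for 4 h, then received compounds as a titration for 48 h at 37C, 5% CO2. Viability was read by CellTiter-Glo luminescence and normalized to DMSO and no-cell wells.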

Assay [2] in a line: P-glycoprotein substrates identified in KB-8-5-11 adenocarcinoma cell line, qHTS therapeutic library screen (AID 1346987). Further: nearly all actives have a fitted effect of over 65% in size. On activity change, negative = cytotoxicity: series mostly up to about 44 µM; on the % scale 0 is the no-effect control and ±100 the full control effect. The essentials: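 Luminescence from CellTiter-Glo, read 5 min after addition, quantified survival of KB-8-5-11 (P-gp-overexpressing) cells exposed to compounds for 72 h. AC50 was derived from concentration-response curves.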
Assay [3] in a line: NS1 protein of Zika virus - qHTS assay to identify small molecule inhibitors in human HEK 293 cells (AID 1347053). Further: nearly all actives have a fitted effect of over 55% in size.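 On activity change, negative = inhibition: series mostly up to about 46 µM; plate controls were infected untreated cells for no effect and uninfected cells for full effect.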 The essentials:
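Read-out is a two-antibody TR-FRET for ZIKV NS1, normalized between uninfected cells and infected cells. Compound added 1 h before MR766 infection at MOI 0.5; human HEK 293 cells incubated 24 h, 37 C.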

Assay [4] can be described thus: qHTS of pediatric cancer cell lines to identify multiple opportunities for drug repurposing: Primary screen for TC32 cells (AID 1347089). Further: nearly all actives have a fitted effect of over 60% in size. On activity change, negative = cytotoxic: on the % scale 0 is the no-effect control and ±100 the full control effect. Put shortly:
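In the primary qHTS, MIPE compounds were tested at 11 concentrations (0.78 nM to 46 µM) and NPC compounds at 8 (0.59 nM to 46 µM) on TC32 cells for 48 h. CellTiter-Glo luminescence gave viability.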

Assay [5] is described as follows: qHTS of pediatric cancer cell lines to identify multiple opportunities for drug repurposing: Primary screen for SJ-GBM2 cells (AID 1347091).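 On activity change, negative = cytotoxic: plate controls were DMSO neutral control for no effect and bortezomib for full effect.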 Put shortly: (§1)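 Viability measured as metabolically active cells via CellTiter-Glo luminescence following 48 hours of compound exposure, 11-point dilutions in confirmatory testing. 500-1,000 cells/well plated 5 hours before dosing; controls were DMSO and 2.3 µM bortezomib.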

Assay [6] is described as follows: qHTS of pediatric cancer cell lines to identify multiple opportunities for drug repurposing: Primary screen for A673 cells (AID 1347092). Further: nearly all actives have a fitted effect of over 45% in size. The essentials:
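48 h compound exposure, A673, 500-1,000 cells/well, 37 degrees C/5% CO2. MIPE: 11-point, 0.78 nM-46 µM; NPC: 8-point, 0.59 nM-46 µM (final). Readout CellTiter-Glo luminescence after 15 min RT.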

Assay [7] in a line: qHTS of pediatric cancer cell lines to identify multiple opportunities for drug repurposing: Primary screen for SK-N-MC cells (AID 1347093).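 On activity change, negative = cytotoxic: series mostly up to about 46 µM; plate controls were DMSO neutral control for no effect and bortezomib for full effect.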 Put shortly:
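Metabolically active cells were quantified by ATP-dependent luminescence (CellTiter-Glo, 15 min at room temperature) following 48 h treatment. Cells had been plated at 500-1,000 per well and settled for 5 h beforehand.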

Assay [8] is described as follows: qHTS of pediatric cancer cell lines to identify multiple opportunities for drug repurposing: Primary screen for BT-37 cells (AID 1347094).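 On activity change, negative = cytotoxic: series mostly up to about 57 µM; plate controls were DMSO for no effect and bortezomib for full effect.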 Put shortly: (§2)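 CRCs from 8- or 11-point titrations (lowest final 0.59 nM NPC, 0.78 nM MIPE). Cell viability: CellTiter-Glo after 48 h incubation, 15 min room-temperature development, luminescence imaging.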
Assay [9] in a line: qHTS of pediatric cancer cell lines to identify multiple opportunities for drug repurposing: Primary screen for NB-EBc1 cells (AID 1347095).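 On activity change, negative = cytotoxic: plate controls were DMSO neutral control for no effect and bortezomib for full effect.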 Put shortly:
as §2

A short description of assay [10]: qHTS of pediatric cancer cell lines to identify multiple opportunities for drug repurposing: Primary screen for Saos-2 cells (AID 1347097). Further: nearly all actives have a fitted effect of over 40% in size. On activity change, negative = cytotoxic: on the % scale 0 is the no-effect control and ±100 the full control effect. Put shortly: as §2
Assay [11] in a line: qHTS of pediatric cancer cell lines to identify multiple opportunities for drug repurposing: Primary screen for SK-N-SH cells (AID 1347098). Further: nearly all actives have a fitted effect of over 65% in size.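 On activity change, negative = cytotoxic: DMSO served as neutral control and bortezomib at 2.3 µM as positive control; on the % scale 0 is the no-effect control and ±100 the full control effect.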 Put shortly:
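Cells (500-1,000/well) rested 5 h, then received compounds for 48 h; metabolically active cells were measured by CellTiter-Glo luminescence. Final concentrations spanned up to 46 µM (MIPE, 11-point) or 0.59 nM-46 µM (NPC, 8-point) in primary screens, 11-point in follow-ups.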

Assay [12] is described as follows: qHTS of pediatric cancer cell lines to identify multiple opportunities for drug repurposing: Primary screen for DAOY cells (AID 1347090). Further: nearly all actives have a fitted effect of over 55% in size.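 On activity change, negative = cytotoxic: series mostly up to about 46 µM; plate controls were DMSO for no effect and bortezomib for full effect.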 The essentials: as §1
A short description of assay [13]: qHTS of pediatric cancer cell lines to identify multiple opportunities for drug repurposing: Primary screen for U-2 OS cells (AID 1347096). Further: nearly all actives have a fitted effect of over 50% in size.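 On activity change, negative = cytotoxic: plate controls were DMSO wells for no effect and bortezomib positive control wells for full effect.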 Put shortly: (§3)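 Viability after 48 h compound treatment at 37C, 500-1,000 cells/well, read as ATP luminescence with CellTiter-Glo. Primary screens used 11-point (MIPE, 0.78 nM-46 µM) or 8-point (NPC, 0.59 nM-46 µM) final concentrations; follow-up screens used 11-point dilutions.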

A short description of assay [14]: qHTS of pediatric cancer cell lines to identify multiple opportunities for drug repurposing: Primary screen for NB1643 cells (AID 1347099). Further: nearly all actives have a fitted effect of over 50% in size.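 On activity change, negative = cytotoxic: plate controls were DMSO neutral control for no effect and bortezomib positive control for full effect.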 Put shortly:
as §2

Assay [15] can be described thus: qHTS of pediatric cancer cell lines to identify multiple opportunities for drug repurposing: Primary screen for LAN-5 cells (AID 1347100).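 On activity change, negative = cytotoxic: plate controls were DMSO neutral control for no effect and bortezomib positive control for full effect.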 The essentials: as §3

Several values for one entry are separate records, joined by “and”; a condition that tells them apart may be missing. Equal values may be shown once. Results filed as inconclusive are left out. Unmarked numbers belong to inactive results. Activity calls are given as the source filed them. The call rests on the fitted dose curve; in most records, active means well fitted curve in the direction sought with a large enough effect; inconclusive means small, poorly fitted or top-dose-only effect, or another doubt; inactive means no such curve, though single readings can be large; an effect the other way counts as inactive or inconclusive.
Potency means the concentration at half of the fitted maximal effect.

Regarding `CCc1cnn2c(NCc3ccc[n+]([O-])c3)cc(N3CCCC[C@@H]3CCO)nc12`, the Potency was 23.5 nM (active) in assay [1]; 0.235 µM (active) in assay [2]; 148 nM (active) in assay [3]; 131 nM (active) in assay [4]; 23.5 nM (active) in assay [5]; 14.8 nM (active) in [6]. In addition, the Potency in [7] was 29.6 nM (active); in assay [8], 38.5 nM (active); in assay [9], 18.7 nM (active); in assay [10], 23.5 nM (active); in assay [11] it was 38.3 nM (active).

As to `CC1(C)CC(O)CC(C)(C)N1[O]`, the Potency entry in assay [1], in [2], in assay [3], in [4], in assay [12] and in [7] was “inactive” in each case. The Potency entry in assay [8], in assay [13], in assay [10], in assay [11], in [14] and in [15] was “inactive” each time.

With `C=CCNc1c(O)cc2c(O)c1C[C@@H](C)C[C@H](OC)[C@@H](O)[C@@H](C)C=C(C)[C@H](OC(N)=O)[C@@H](OC)C=CC=C(C)C(=O)N2`, the Potency in [1] was 264 nM (active); in [2], 6.62 µM (active); in assay [4], 1650 nM (active); in assay [5] it was 526 nM (active); in [6], 935 nM (active); in [7], 1180 nM (active). For the same compound, the Potency in [8] is 217 nM (active); in assay [9], 1320 nM (active); in [11] it was 3040 nM (active); in [14], 1480 nM (active); in assay [15] it was 1870 nM (active). Besides, the Potency result in assay [3] is “inactive”.

Consider `CCc1nc(-c2cccc(C)c2)c(-c2ccnc(NC(=O)c3ccccc3)c2)s1`, for which the Potency was 20900 nM (active) in assay [1]; 20.9 µM (active) in [2]; 10500 nM (active) in [3]; 18700 nM (active) in [5]; 29600 nM (active) in [7]; 27300 nM (active) in [8]. Further, the values for the Potency in [9], in assay [10] and in assay [14] were 20900 nM (active), 16600 nM (active) and 18700 nM (active), respectively. The Potency entry in [4] and in [11] was “inactive” in each case.

For the compound `CC(C)Oc1ccc(C(=O)N[C@H](CNC(=O)CN(C)C)Cc2ccc(-c3cn4cccc([C@H](C)O)c4n3)cc2)cc1Cl`, the Potency in assay [1] was 4.2 nM (active); in [2] it was 26.4 µM (active); in [3], 20900 nM (active); in assay [4] it was 370 nM (active); in [5], 148 nM (active); in [6], 148 nM (active). Further, the Potency in [7] was 148 nM (active); in [9], 372 nM (active); in assay [10], 332 nM (active); in assay [15], 1050 nM (active). Besides, the Potency result in assay [13] is “inactive”.

Take `CC(C)(C)[N+]([O-])=Cc1ccc(S(=O)(=O)O)cc1S(=O)(=O)O`: the Potency result in assay [1], in assay [2], in assay [3], in assay [4], in assay [5] and in [6] was “inactive” in each case. For the same compound, the Potency result in [7], in assay [8], in assay [9], in assay [13], in assay [10] and in [11] was “inactive” each time. Further, the Potency entry in assay [14] and in assay [15] was “inactive” in each case.

As to `COc1cc(OC)c(C=CS(=O)(=O)Cc2ccc(OC)c(NCC(=O)O)c2)c(OC)c1`, the Potency in [1] is 52.6 nM (active); in [2] it was 0.264 µM (active); in assay [3], 469 nM (active); in assay [4], 294 nM (active); in [5], 166 nM (active); in assay [6], 148 nM (active). Besides, the Potency was 93.5 nM (active) in assay [7]; 187 nM (active) in assay [9]; 59 nM (active) in assay [10]; 7640 nM (active) in [11]; 37.2 nM (active) in assay [14]; 148 nM (active) in [15].

In the case of `c1ccc2c(Oc3nc(Nc4ccc(N5CCOCC5)cc4)c4ncn(C5CCCCC5)c4n3)cccc2c1`, the Potency result in [1], in assay [2], in assay [3], in [4], in assay [12] and in assay [8] was “inactive” in each case. For the same compound, the Potency entry in assay [13], in [10], in assay [14] and in assay [15] was “inactive” throughout. Moreover, the Potency in assay [7] was 11800 nM (active).

Consider `C[C@H](NCc1ccc2c(c1)nc(NC(=O)c1ccc(-c3cn[nH]c3)s1)n2CCc1ccccc1)C(C)(C)C`, for which the Potency is 2960 nM (active) in assay [1]; 2.35 µM (active) in assay [2]; 8330 nM (active) in assay [3]; 9300 nM (active) in [4]; 1050 nM (active) in assay [5]; 1660 nM (active) in assay [7]. The Potency in [8] is 1370 nM (active); in assay [9], 1870 nM (active); in assay [10] it was 1180 nM (active); in assay [11], 3040 nM (active); in assay [14] it was 1180 nM (active); in [15], 833 nM (active).

With `C#CCC(Cc1cnc2nc(N)nc(N)c2n1)c1ccc(C(=O)N[C@@H](CCC(=O)O)C(=O)O)cc1` (stereo partly specified), the Potency in assay [1] is 33.2 nM (active); in [2], 0.0418 µM (active); in assay [3], 132 nM (active); in [4], 37 nM (active); in [12], 118 nM (active); in [6], 29.6 nM (active). Moreover, the Potency in [7] was 23.5 nM (active); in assay [8], 54.4 nM (active); in [9], 372 nM (active). For the same compound, the Potency result in assay [13] and in assay [10] was “inactive” throughout.

On to `CC(C)(O)Cn1c(NC(=O)c2ccc(-c3cn[nH]c3)s2)nc2cc(CN3CCOCC3)ccc21`, for which the Potency is 3320 nM (active) in assay [1]; 3.72 µM (active) in assay [2]; 5260 nM (active) in assay [3]; 2350 nM (active) in assay [12]; 743 nM (active) in assay [5]; 1180 nM (active) in [6]. Besides, the Potency in [7] was 2350 nM (active); in assay [8] it was 1090 nM (active); in assay [9], 743 nM (active); in [13] it was 1870 nM (active); in [10] it was 743 nM (active); in [11] it was 1710 nM (active). In addition, the values for the Potency in assay [14] and in assay [15] were 743 nM (active) and 332 nM (active), respectively.

Turning to `CC(C)C[C@H](NC(=O)[C@@H](NC(=O)c1cccc(-c2ccccc2)n1)[C@@H](C)O)B(O)O`, the Potency in assay [1] was 66.2 nM (active); in assay [2] it was 833 nM (active) and 820 nM (active); in assay [3], 132 nM (active); in assay [12], 59 nM (active); in assay [5], 41.8 nM (active); in [6], 187 nM (active). Also, the Potency in [7] is 23.5 nM (active); in assay [8], 96.8 nM (active); in assay [9], 83.3 nM (active); in [13], 148 nM (active); in [10], 5900 nM (active); in assay [11], 60.7 nM (active). In addition, the Potency in [14] is 74.3 nM (active); in assay [15], 33.2 nM (active).

As for `CC(C)(C)[C@H](NC(=O)c1ccc(N)c(Cl)c1)C(=O)N1CCC[C@@H]1C(=O)N[C@H](C#N)CC(=O)O`, the viability (percent of control) in assay [1] was 127% [at 3.51 µM]. The activity change, negative = cytotoxicity in [2] is 2.87% [at 5.11 µM]. Moreover, the activity change, negative = inhibition in [3] was 0.927% [at 4.81 µM]. Also, the activity change, negative = cytotoxic in assay [4] is 10.4% [at 4.81 µM]; in assay [8], -11.4% [at 6.03 µM]; in assay [9], 14.9% [at 4.84 µM]; in assay [13] it was 9.94% [at 4.84 µM]; in assay [11], 23.1% [at 6 µM]; in [15], 8.05% [at 4.84 µM]. Besides, the Potency in [7] is 235 nM (active); in assay [14], 1050 nM (active).
